In the supplement of paper PMC10981050:
Values joined by “and” are separate entries in the source; they are usually repeats but may differ in a detail not shown here. Identical values can stand only once. Counter-ions that a name gives are not always drawn.

Assays:
Assay in all cases: cell viability relative to vehicle control; higher = less cytotoxic
Settings in all cases: 10 µM
K562 = tested on: K562
Outline: (§1)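 CRISPR-edited mutant clones and isogenic wild-type clones from four leukaemia lines were screened against Selleck bioactive, kinase and epigenetic probe libraries, with identity-inconsistent compounds excluded. Each compound was acoustically dispensed at a single 10 µM dose into 384-well plates holding 2000 cells in 50 µL medium per well. After 48 h the supernatant was removed and CellTiter-Glo luminescence was read. Viability was expressed as percent of the on-plate vehicle control and analysed in Genedata Screener.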

MARIMO = tested on: MARIMO
Outline: as §1

MOLM14 = tested on: MOLM14
Outline: as §1

OCI-AML2 = tested on: OCI-AML2
Outline: as §1

Row | SMILES | cell viability (K562; SRSF2 genotype: SRSF2 P95H/wt) | cell viability (K562; SRSF2 genotype: SRSF2 wt/wt) [%] | cell viability (MARIMO; SRSF2 genotype: SRSF2 P95H/wt) [%] | cell viability (MARIMO; SRSF2 genotype: SRSF2 wt/wt) [%] | cell viability (MOLM14; SRSF2 genotype: SRSF2 P95H/wt) [%] | cell viability (MOLM14; SRSF2 genotype: SRSF2 wt/wt) [%] | cell viability (OCI-AML2; SRSF2 genotype: P95H/wt) [%] | cell viability (OCI-AML2; SRSF2 genotype: wt/wt) [%]
1 | C[C@@]1(CO)C[C@@H](O)C[C@@]2(C)[C@@H]3CC[C@](C)([C@@H](O)CO)C=C3CC[C@H]12 [Kirenol] | 98.1% and 101% | 97.7 | 89.3 | 96.2 | 107 | 104 | 94.6 | 101
2 | O=C(O)c1ccc(-c2ccc(C=C3SC(=S)N(Cc4ccccc4)C3=O)o2)cc1 [Leukadherin-1] | 89.1% and 83.5% | 82.9 | 85.4 | 96.4 | 82.3 | 91.9 | 89 | 112
3 | O=[N+]([O-])c1ccc(Sc2cccc[n+]2[O-])c2nonc12 | 0.23% and 0.26% | 0.23 | 0.65 | 0.24 | 0.22 | 0.25 | 0.28 | 0.27
4 | COc1ccc(CCCOC(Cn2ccnc2)c2ccc(OC)cc2)cc1 (stereo not drawn) | 16.1% and 28.8% | 28.9 | 13.8 | 14.8 | 19.7 | 4.26 | 14.6 | 18.9
5 | O=c1cc(-c2ccccc2)oc2cc(O)c(O)c(O)c12 [Baicalein] | 81.4% and 80% | 80.5 | 88.2 | 83.8 | 74.8 | 85.2 | 91.2 | 82.6
6 | C[C@@]1(c2cc(-c3cncnc3)c(F)cc2F)CCSC(N)=N1 | 100% and 99.9% | 100 | 104 | 105 | 92.2 | 102 | 100 | 99.2
7 | CC(C)C(=O)Oc1ccc(CO)cc1[C@H](CCN(C(C)C)C(C)C)c1ccccc1 [Fesoterodine Fumarate] | 97.2% and 107% | 102 | 91.7 | 98.4 | 102 | 104 | 113 | 98
8 | CCOC(=O)c1c(C)n(C)c2ccc(O)cc12 [Mecarbinate] | 108% and 99.1% | 99.8 | 97.3 | 104 | 116 | 112 | 92.2 | 98.1
9 | O=C(O)COCCN1CCN(C(c2ccccc2)c2ccc(Cl)cc2)CC1 (stereo not drawn) [Cetirizine Dihydrochloride] | 94.7% and 100% | 98.7 | 95 | 93.1 | 94.2 | 100 | 103 | 101
10 | CCCCOc1ccc(C(=O)CCN2CCCCC2)cc1 [Dyclonine hydrochloride] | 80.7% and 80.8% | 80.6 | 77.8 | 68.7 | 49.2 | 76.4 | 64.5 | 64.2
11 | CCCc1cc(-c2nc(-c3ccc(C)cc3)cs2)ccn1 [Fatostatin] | 22.9% and 30.5% | 39 | 46.2 | 36 | 51.6 | 35.5 | 34.2 | 35.4
12 | CCCC(=O)Nc1ncnc2c1ncn2[C@@H]1O[C@@H]2COP(=O)(O)O[C@H]2[C@H]1OC(=O)CCC [Dibutyryl-cAMP (Bucladesine)] | 91.3% and 90.5% | 92.8 | 87.2 | 97.4 | 83.6 | 94.4 | 104 | 97.7
13 | CC(=O)NC[C@H]1CN(c2ccc(N3CCOCC3)c(F)c2)C(=O)O1 [Linezolid (Zyvox)] | 81.9% and 81.7% | 84.3 | 85 | 92.5 | 88.3 | 85.5 | 81.4 | 86.7
14 | COCCc1ccc(OCC(O)CNC(C)C)cc1 (stereo not drawn) [Metroprolol succinate] | 103% and 108% | 105 | 100 | 110 | 99.5 | 107 | 113 | 108
15 | CC1=C(C(=O)OCCN(Cc2ccccc2)c2ccccc2)C(c2cccc([N+](=O)[O-])c2)C(P2(=O)OCC(C)(C)CO2)=C(C)N1 (stereo not drawn) [Efonidipine] | 78.8% and 87.3% | 83.7 | 95.5 | 98.4 | 82.2 | 95.7 | 104 | 82.3
16 | COc1c(-c2ccc3cc(NS(C)(=O)=O)ccc3c2)cc(-n2ccc(=O)[nH]c2=O)cc1C(C)(C)C [S5402 Dasabuvir(ABT-333).cdx] | 84% and 86.8% | 80.6 | 82 | 89.6 | 88.3 | 97.3 | 90.5 | 90.5
17 | CC1=C[C@H](O)CC(C)(C)[C@H]1/C=C/C(C)=C/C=C/C(C)=C/C=C/C=C(C)/C=C/C=C(C)/C=C/C1=C(C)C[C@@H](O)CC1(C)C [lutein] | 99.5% and 98.9% | 95.8 | 88.7 | 100 | 88.8 | 110 | 103 | 107
18 | CC(=O)OCC(=O)[C@H]1CC[C@H]2[C@@H]3CCC4=CC(=O)CC[C@]4(C)[C@H]3CC[C@]12C [Deoxycorticosterone acetate] | 91.4% and 91.9% | 98.4 | 89.8 | 99 | 89 | 96.2 | 86.1 | 76.2
19 | CCCC(C)NC(=O)c1ccc(Cl)c(Cl)c1 (stereo not drawn) | 101% and 97.6% | 105 | 90.5 | 96.2 | 112 | 103 | 96 | 96.8
20 | CC(=O)N1C[C@H](O)C[C@H]1C(=O)O [Oxaceprol] | 101% and 93.4% | 99.3 | 104 | 109 | 96.1 | 102 | 94.3 | 106
21 | CNC(=O)c1ccccc1Sc1ccc2c(/C=C/c3ccccn3)n[nH]c2c1 [Axitinib] | 8.75% and 13.3% | 14 | 57 | 65.2 | 29.5 | 15.3 | 36.9 | 34
